FEN1 inhibitor – human FEN1 inhibition | Recombinant FEN1 flap cleavage, fluorescence, 15 min | Potency, µM (series often up to 114 µM), inactives show at the highest dose activity change, negative = inhibition, usual class: inhibitors | 0.35% of 390,000 active; also: potency is read from the fitted curve at half-maximal effect; nearly all actives have a fitted effect of over 65% in size
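Read-out was taken twice, immediately and after 15 min, following addition of 50 nM substrate to 10 nM FEN1 that had sat with test compound for 15 min at room temperature. Curves came from a four-parameter Hill model.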
BLM inh – blocks DNA unwinding by human BLM helicase | P54132 | recombinant BLM DNA unwinding, fluorescence dequenching | Potency, µM (doses to about 56.1 µM), without a hit: top-dose activity change, negative = inhibition, actives largely listed as inhibitors | 0.2% of 350,000 active;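 also: potency is read from the fitted curve at half-maximal effect; plate controls were vehicle for no effect and no enzyme for full effect; nearly all actives have a fitted effect of over 35% in size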
KAT2A inh – inhibitors of human GCN5L2 histone acetyltransferase; Q92830; GCN5L2 HAT assay, ThioGlo1 CoA-SH fluorescence; Potency, µM (top dose mostly 58.9 µM), for the others: top-dose activity change, negative = inhibition, actives largely listed as inhibitors; 0.21% of 390,000 active; AID 504327; also: potency is read from the fitted curve at half-maximal effect
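Fluorescence readout, Ex340nm/Em540nm: ThioGlo1 (50uM final) reacts with free CoA thiol released as 20nM GCN5L2 acetylates H3(1-25) peptide (75uM) using acetyl-CoA (70uM). Compound and enzyme sat 15 min beforehand; 20 min room-temperature reaction.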
PI5P4K alpha inh – PI5P4K alpha (human) kinase inhibition. max response, %. AID 652105. PI5P4Kalpha enzyme, ADP-Glo luminescence, 60 min; active compounds read low. 1.2% of 330,000 active. P48426; active = max response of -50% or lower; inconclusive = between -30% and -50%; inactive = -30% or higher; also: value at the top dose of about 77 µM
Target sequence (P48426 whole entry, looked up): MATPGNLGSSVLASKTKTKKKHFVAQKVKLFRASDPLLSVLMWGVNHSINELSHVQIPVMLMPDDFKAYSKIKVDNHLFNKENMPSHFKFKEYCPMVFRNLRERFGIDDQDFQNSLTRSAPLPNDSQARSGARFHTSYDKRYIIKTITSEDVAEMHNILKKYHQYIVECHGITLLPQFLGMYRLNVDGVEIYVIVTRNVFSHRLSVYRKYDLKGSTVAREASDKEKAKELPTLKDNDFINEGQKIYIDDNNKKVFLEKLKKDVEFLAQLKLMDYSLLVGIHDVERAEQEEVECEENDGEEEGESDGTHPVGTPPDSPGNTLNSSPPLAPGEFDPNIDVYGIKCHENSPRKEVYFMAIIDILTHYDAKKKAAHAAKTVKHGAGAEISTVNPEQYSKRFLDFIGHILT
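PI5P4Kalpha ADP-Glo assay; 5 microM ATP final; 60 min RT reaction; HEPES pH 7.4/EGTA/CHAPS, 5% DMSO; controls lacking substrate or enzyme; luminescent end-point.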
APEX1 inh – APE1 (human) endonuclease inhibition; Potency, µM (doses to about 65.8 µM), without a hit: at the top dose activity change, negative = inhibition, actives largely listed as inhibitors; P27695; 0.35% of 350,000 active; recombinant APE1, TAMRA/BHQ-2 abasic DNA cleavage fluorescence;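 also: potency is read from the fitted curve at half-maximal effect; plate controls were vehicle for no effect and reference inhibitor for full effect; nearly all actives have a fitted effect of over 55% in size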
Target sequence (P27695 whole entry, looked up): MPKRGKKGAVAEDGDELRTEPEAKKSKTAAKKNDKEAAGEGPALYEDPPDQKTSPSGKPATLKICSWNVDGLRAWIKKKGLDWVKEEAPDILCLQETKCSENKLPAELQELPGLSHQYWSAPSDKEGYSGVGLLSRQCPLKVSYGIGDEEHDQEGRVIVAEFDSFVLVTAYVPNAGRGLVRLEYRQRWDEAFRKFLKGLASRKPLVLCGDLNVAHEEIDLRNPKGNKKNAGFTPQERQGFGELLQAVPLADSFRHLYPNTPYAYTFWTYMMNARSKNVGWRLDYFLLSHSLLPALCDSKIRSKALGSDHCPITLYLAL
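0.75 nM APE1 + cpd, 15 min RT; start w/ 50 nM TAMRA/BHQ-2 THF-abasic dsDNA; kinetic fluor 525/598 nm ×3 reads @60 s; Δ(read3−read1); normalized to DMSO and NSC13755 control wells.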
RECQ1 inh-1 – inhibitors of human RECQ1 DNA helicase; AID 2549; 0.54% of 240,000 active; RECQ1 DNA unwinding, red fluorescence kinetic read; P46063; Potency, µM (series often up to 57.3 µM), for the others: at the top dose activity, negative = inhibition, hits mostly inhibitors;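 also: potency is read from the fitted curve at half-maximal effect; plate controls were vehicle for no effect and no enzyme for full effect; nearly all actives have a fitted effect of over 30% in size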
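50 nM RECQ1T1 preincubated 15 min with compound in Tris pH 8.0 buffer with MgCl2, DTT, Tween-20 and 2.5 ug/ml poly(dI-dC); started with 200 nM TAMRA/BHQ-2 forked duplex and 2 mM ATP. Unwinding read as fluorescence (525/598 nm), two reads 2 h apart.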
RECQ1 conf – confirmation of human RECQ1 helicase inhibitors; shares compounds with RECQ1 inh-1; RECQ1 helicase DNA unwinding, fluorescence; Potency, µM (series often up to 229 µM), inactives show at the highest dose activity change, negative = inhibition, actives largely listed as inhibitors; 28% of 610 active; also: potency is read from the fitted curve at half-maximal effect; nearly all actives have a fitted effect of over 45% in size
ADP FP counter – counter-screen for RECQ1 inhibitors: ADP displacement; shares compounds with RECQ1 inh-1; ADP fluorescence polarization displacement counterscreen; Potency, µM (series often up to 228 µM), without a hit: top-dose activity change, negative = inhibition, actives largely listed as inhibitors; 27% of 530 active; also: potency is read from the fitted curve at half-maximal effect; nearly all actives have a fitted effect of over 45% in size
RECQ1 inh-2 – blocks human RECQ1 DNA unwinding. shares compounds with RECQ1 inh-1. recombinant RECQ1 DNA unwinding, red fluorescence. Potency, µM (series often up to 119 µM), for the others: at the top dose activity, negative = inhibition, actives largely listed as inhibitors. 15% of 1,100 active. AID 504841; also: potency is read from the fitted curve at half-maximal effect; nearly all actives have a fitted effect of over 50% in size
* = called active by the depositor; [ ] = another dose, or the depositor's remark. An excerpt weighted towards active compounds, which were near 1.5% of everything screened. Unless noted, calls follow the shape of the dose curve; as a rule, active = well fitted curve in the direction sought with a large enough effect; inconclusive = small, poorly fitted or top-dose-only effect, or another doubt; inactive = no such curve, though single readings can be large; an effect the other way counts as inactive or inconclusive. Unless noted, % is scaled to controls: 0 for no effect and ±100 for the full control effect.

O=S(=O)(Nc1cccc2cccnc12)c1ccc(Br)cc1 was read as BLM inh -10.3%, APEX1 inh -2.4% and RECQ1 inh-1 -8.8%.
For Cc1cc(/C=C2\SC(=S)NC2=O)c(C)n1C the results were FEN1 inhibitor inconclusive, BLM inh -18.0%, KAT2A inh -2.6%, APEX1 inh -4.2%, RECQ1 inh-1 0.316µM*, RECQ1 conf 44.7µM* and ADP FP counter 10µM*.
`O=C(O)CCC(=O)N1CCc2cc(S(=O)(=O)NC3CCCC3)ccc21` gave FEN1 inhibitor 0.4%, BLM inh -0.5%, KAT2A inh 1.0%, APEX1 inh 17.9%, RECQ1 inh-1 -8.3%, RECQ1 conf 10.2% and ADP FP counter -3.2%.
Cc1cc(=O)c2c(O)c(O)ccc2o1 was read as FEN1 inhibitor -13.9%, BLM inh -3.5%, KAT2A inh 25.6%, PI5P4K alpha inh 6.5, APEX1 inh inconclusive, RECQ1 inh-1 35.5µM* and RECQ1 inh-2 -9.4%.
Screening O=C(O)CCCC(=O)N1CCc2cc(S(=O)(=O)NCc3ccccc3)ccc21 returned FEN1 inhibitor 6.5%, BLM inh 0.7%, KAT2A inh -2.6%, PI5P4K alpha inh -11.1, APEX1 inh 8.9%, RECQ1 inh-1 -9.6%, RECQ1 conf -7.5% and ADP FP counter 10.8%.
Cc1onc(-c2c(F)cccc2Cl)c1C(=O)OCC(=O)c1c[nH]c2ccccc12 was read as FEN1 inhibitor 3.9%, BLM inh -15.1%, KAT2A inh -24.0%, PI5P4K alpha inh 3.2, APEX1 inh inconclusive, RECQ1 inh-1 22.4µM* and RECQ1 inh-2 -25.1%.
`COc1ccc(NS(=O)(=O)c2ccc(O)c(NC(=O)c3cc4c(C)nn(-c5ccc(F)cc5)c4s3)c2)cc1` gave FEN1 inhibitor 56.2µM*, BLM inh 28.2µM*, KAT2A inh inconclusive, PI5P4K alpha inh -25.5, APEX1 inh inconclusive, RECQ1 inh-1 inconclusive and RECQ1 inh-2 inconclusive.
For CC(C)=C1C(=O)NN(c2ccc(F)c(Cl)c2)C1=O the results were FEN1 inhibitor -18.7%, BLM inh -1.8%, KAT2A inh -0.5%, APEX1 inh -3.2%, RECQ1 inh-1 31.6µM* and RECQ1 inh-2 -12.2%.
For O=C(CCCN1C(=O)/C(=C\c2cccs2)SC1=S)NNC(=O)c1cccnc1 the results were FEN1 inhibitor -0.6%, BLM inh -0.2%, KAT2A inh -14.2%, PI5P4K alpha inh -13.9, APEX1 inh -4.9%, RECQ1 inh-1 2.82µM*, RECQ1 conf inconclusive and ADP FP counter 3.4%[91.9 µM].
For CCNc1ncc2nc(-c3cccs3)c(=O)n(CCc3ccccc3)c2n1 the results were BLM inh -4.3%, KAT2A inh -7.5%, APEX1 inh -8.7%, RECQ1 inh-1 28.2µM* and RECQ1 inh-2 79.4µM*.
For CC(=O)Nc1ccc(S(=O)(=O)/N=C2\SCCN2S(=O)(=O)c2ccc(NC(C)=O)cc2)cc1 the results were FEN1 inhibitor -4.1%, BLM inh 4.1%, KAT2A inh -13.9%, PI5P4K alpha inh -10.6, APEX1 inh inconclusive, RECQ1 inh-1 inconclusive and RECQ1 inh-2 -11.3%.
Screening CCOC(=O)Cc1cc(=O)n2[nH]c(C)c(-c3ccccc3)c2n1 returned FEN1 inhibitor -7.7%, BLM inh -2.3%, KAT2A inh -1.3%, PI5P4K alpha inh 1.1, APEX1 inh -5.1%, RECQ1 inh-1 35.5µM* and RECQ1 inh-2 -18.5%.
For NS(=O)(=O)c1nn2cc(-c3ccccc3)nc2s1 the results were BLM inh 1.0%, KAT2A inh 0.0%, APEX1 inh -2.0% and RECQ1 inh-1 3.1%.
For C#CC(C)OC(=O)Nc1cccc(Cl)c1 (stereo not drawn) the results were BLM inh -2.8%, KAT2A inh 5.2%, APEX1 inh 10.1% and RECQ1 inh-1 6.8%.
Screening CCCCCCCCCCN(CCCCCCCCCC)c1ccc(/C=C/c2ccnc3ccccc23)cc1 returned FEN1 inhibitor 2.5%.
C[N+]1(CC(=O)c2ccc(Br)cc2)CCOCC1 was read as FEN1 inhibitor 5.3%.
`Cc1cccc(N2CCN(C(=O)Cc3ccc(-n4c(=O)[nH]c5ccsc5c4=O)cc3)CC2)c1C` gave FEN1 inhibitor 1.1%, BLM inh 2.5%, KAT2A inh -2.3%, PI5P4K alpha inh 2.0, APEX1 inh 16.8%, RECQ1 inh-1 -9.9%, RECQ1 conf -9.6% and ADP FP counter 20.9%.
CC(C)C[C@@H](NC(=O)[C@H](Cc1ccccc1)NC(=O)c1cnccn1)B(O)O was read as BLM inh -1.9% and KAT2A inh 1.6%.
Screening CCCCCn1c(=N)n(CC(O)COc2cccc(C)c2)c2ccccc21 (stereo not drawn) returned FEN1 inhibitor 13.1%, BLM inh -6.0% and KAT2A inh 4.3%.
`CC(C)(C)n1ncc2c(=O)n(Cc3cc(F)c(F)cc3Cl)cnc21` gave FEN1 inhibitor -16.0% and APEX1 inh inconclusive.
`OC(COc1ccc(Cl)cc1)CN1CCN(c2cccc(Cl)c2)CC1` (stereo not drawn) gave FEN1 inhibitor -3.0%, BLM inh -11.9%, KAT2A inh 0.4%, PI5P4K alpha inh 22.7, APEX1 inh 10.1%, RECQ1 inh-1 35.5µM* and RECQ1 inh-2 inconclusive.
CCNc1ncc2nc(-c3ccccc3)c(=O)n(CCc3ccccc3)c2n1 was read as BLM inh -3.1%, KAT2A inh -15.4%, APEX1 inh 22.1% and RECQ1 inh-1 inactive.

High-throughput results as filed in PubChem.
